Source: PubChem BioAssay AID1159580 (chemical genetic matrix, 2015)
Several values for one entry are separate records, joined by “and”; a condition that tells them apart may be missing. Equal entries are not always repeated. About 2,000 (36%) of roughly 5,500 compounds were called active. Roughly 18% stayed inconclusive and do not appear here. Rule as the data show it: active = normalized growth mostly below about 0.91 (no sharp cut-off); inconclusive = no clear call, values can overlap the other calls; inactive = mostly above about 0.92. Some of the results follow.

Assay: chemical genetic growth profiling, strain panel (AID 1159580);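 also: tested at 20 µM; growth read once vehicle control cultures reached saturation at 30 °C; 1 = growth at the plate median or of vehicle wells; lower values mean less growth of the strain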
Details: S. cerevisiae deletion strains, growth OD

Measured: normalized growth

COC(=O)C1=COC(C)C2CN3CCC4(C(=O)Nc5ccccc54)C3CC12 (configuration not stated)
inactive: locus YAL021C, strain ccr4, active compounds read low 1.02 and 1.01 | locus YAL026C, strain drs2, active compounds read low 1.02 | locus YAL030W, strain snc1, active compounds read low 1.01 | locus YBL061C, strain skt5, active compounds read low 1.04 and 1.02 and 1.03 | locus YBR009C, strain hhf1, active compounds read low 1.04 and 1.01 and 1.02 | locus YBR023C, strain chs3, active compounds read low 1.02 and 1.01 | locus YBR171W, strain sec66, active compounds read low 1.03 and 1.02 | locus YBR231C, strain swc5, active compounds read low 1.02 | locus YBR279W, strain paf1, active compounds read low 1.02 and 1.01 | locus YCL011C, strain gbp2, active compounds read low 1.02 and 1.01 | locus YCL016C, strain dcc1, active compounds read low 1.01 | locus YCL061C, strain MRC1, active compounds read low 1.02 and 1.01 | locus YCL069W, strain vba3, active compounds read low 1.02 and 1.01 | locus YCR088W, strain abp1, active compounds read low 1.02 and 1.01 | locus YDL005C, strain med2, active compounds read low 1.02 and 1.01 | locus YDL040C, strain nat1, active compounds read low 1.02 | locus YDR001C, strain nth1, active compounds read low 1.02 and 1.01 | locus YDR069C, strain doa4, active compounds read low 1.02 and 1.04 | locus YDR137W, strain rgp1, active compounds read low 0.988 and 0.962 and 0.914 | locus YDR159W, strain sac3, active compounds read low 1.05 and 1.02 and 1.03 | locus YDR195W, strain ref2 0.992 and 0.996 and 1.01 | locus YDR297W, strain sur2, active compounds read low 1.02 | locus YDR334W, strain swr1, active compounds read low 1.02 and 1.01 | locus YDR335W, strain msn5, active compounds read low 1.03 and 1.02 | locus YDR392W, strain spt3, active compounds read low 1.04 and 1.02 | locus YEL003W, strain gim4, active compounds read low 1.03 and 1.02 | locus YEL037C, strain rad23, active compounds read low 1.01 and 1.02 | locus YEL061C, strain CIN8 (second series), active compounds read low 1.02 and 1.01 | locus YER015W, strain faa2, active compounds read low 1.02 | locus YER016W, strain bim1, active compounds read low 1.01 and 1.02 | locus YER111C, strain swi4, active compounds read low 1.03 and 1.02 and 1.04 | locus YER155C, strain BEM2 (second series), active compounds read low 1.03 and 1.02 and 1.04 | locus YFR010W, strain ubp6, active compounds read low 1.02 | locus YGL167C, strain pmr1, active compounds read low 1.03 and 1.01 and 1.02 | locus YGL173C, strain kem1, active compounds read low 1.04 and 1.02 and 1.03 | locus YGL227W, strain vid30, active compounds read low 1.03 and 1.01 and 1.02 | locus YGL240W, strain doc1, active compounds read low 1.02 | locus YGL253W, strain hxk2, active compounds read low 1.02 and 1.01 | locus YHR013C, strain ard1, active compounds read low 1.03 and 1.01 and 1.02 | locus YHR027C, strain rpn1, active compounds read low 1.02 and 1.01 | locus YHR142W, strain chs7, active compounds read low 1.02 and 1.01 | locus YJL092W, strain hpr5, active compounds read low 1.03 and 1.01 and 1.02 | locus YJL095W, strain BCK1 (second series), active compounds read low 1.01 and 1.02 | locus YJL115W, strain asf1, active compounds read low 1.02 and 1.01 | locus YJL129C, strain trk1, active compounds read low 1.03 and 1.02 | locus YJL154C, strain vps35, active compounds read low 1.02 and 1.01 | locus YJL164C, strain tpk1, active compounds read low 1.02 and 1.03 | locus YJL166W, strain qcr8, active compounds read low 1.03 and 1.01 and 1.02 | locus YJL187C, strain SWE1, active compounds read low 1.02 and 1.01 | locus YKL160W, strain elf1, active compounds read low 1.02 | locus YKR026C, strain gcn3, active compounds read low 1.02 and 1.03 | locus YKR091W, strain srl3, active compounds read low 1.02 and 1.03 | locus YLL001W, strain dnm1, active compounds read low 1.03 and 1.02 | locus YLL026W, active compounds read low 1.01 and 1.02 | locus YLL041C, strain sdh2, active compounds read low 1.02 and 1.01 | locus YLR027C, strain aat2, active compounds read low 1.03 and 1.01 | locus YLR221C, strain rsa3, active compounds read low 1.02 and 1.01 | locus YLR258W, strain gsy2, active compounds read low 1.02 | locus YLR262C, strain YPT6 (second series), active compounds read low 1.02 and 1.01 and 0.938 | locus YLR320W, strain mms22, active compounds read low 1.04 and 1.03 | locus YLR342W, strain FKS1, active compounds read low 1.02 | locus YLR357W, strain rsc2, active compounds read low 1.02 and 0.996 and 1.03 | locus YLR370C, strain arc18, active compounds read low 1.03 and 1 and 1.01 | locus YLR384C, strain iki3, active compounds read low 1.02 and 1.01 | locus YML120C, strain ndi1, active compounds read low 1.04 and 1.02 and 1.03 | locus YMR058W, strain fet3, active compounds read low 1.02 | locus YMR125W, strain sto1, active compounds read low 1.02 and 1.04 | locus YMR129W, active compounds read low 1.02 and 1.01 | locus YMR205C, strain PFK2, active compounds read low 1.03 and 1.02 | locus YMR231W, strain pep5, active compounds read low 1 and 1.01 | locus YNL071W, strain lat1, active compounds read low 1.02 and 1.01 | locus YNL209W, strain ssb2, active compounds read low 1.02 and 1.01 | locus YNL248C, strain rpa49, active compounds read low 1.02 and 1.01 | locus YNL322C, strain KRE1 (second series), active compounds read low 1.01 and 1.02 | locus YNR049C, strain mso1, active compounds read low 1.02 and 1.01 and 1.03 | locus YOR001W, strain rrp6, active compounds read low 1.03 and 1.02 | locus YOR070C, strain gyp1, active compounds read low 1.02 and 1.01 | locus YOR080W, strain dia2, active compounds read low 1.03 and 1.02 | locus YOR083W, strain WHI5, active compounds read low 1.02 and 1.01 | locus YOR106W, strain vam3, active compounds read low 1.02 | locus YOR265W, strain rbl2, active compounds read low 1.01 and 1.02 | locus YOR270C, strain vph1, active compounds read low 1.02 and 1.04 and 1.03 | locus YOR290C, strain snf2, active compounds read low 1.02 | locus YPL051W, strain arl3, active compounds read low 1.01 | locus YPL078C, strain atp4, active compounds read low 1.02 | locus YPL106C, strain sse1, active compounds read low 0.998 and 1 and 1.02 | locus YPL240C, strain hsp82, active compounds read low 1 and 1.02
